# Rows were chosen to be rich in hits. Some 1.9% of all compounds tested hit in one or more screens of this group.
# HMGR II inh – inhibitors of class II HMG-CoA reductase from Enterococcus faecalis; purified E. faecalis HMGR, NADPH absorbance 340 nm kinetic; inhibition, % at 10 µM; hit rate 0.41% among 190,000; AID 1066;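 active = inhibition above a set limit, the median over all tested compounds plus 3 SD, cut at about 9.5% in these data; inconclusive = no clear call, values can overlap the other calls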;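 note: enzyme runs in reverse so mevalonate oxidation gives rising NADPH absorbance; 0% = complete reaction with DMSO and 100% = background rate lacking mevalonate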
# NCF1 inh – inhibitors of human p47phox binding; AID 1274; inhibition, % at 24.7 µM; hit rate 0.53% among 220,000; p47phox/p22phox peptide binding, fluorescence polarization, 2 h; P14598;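 active = inhibition above about 30%, limit read from the data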;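 note: 0% = p47phox with labelled peptide and 100% = labelled peptide alone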
# Target sequence (P14598 whole entry, looked up): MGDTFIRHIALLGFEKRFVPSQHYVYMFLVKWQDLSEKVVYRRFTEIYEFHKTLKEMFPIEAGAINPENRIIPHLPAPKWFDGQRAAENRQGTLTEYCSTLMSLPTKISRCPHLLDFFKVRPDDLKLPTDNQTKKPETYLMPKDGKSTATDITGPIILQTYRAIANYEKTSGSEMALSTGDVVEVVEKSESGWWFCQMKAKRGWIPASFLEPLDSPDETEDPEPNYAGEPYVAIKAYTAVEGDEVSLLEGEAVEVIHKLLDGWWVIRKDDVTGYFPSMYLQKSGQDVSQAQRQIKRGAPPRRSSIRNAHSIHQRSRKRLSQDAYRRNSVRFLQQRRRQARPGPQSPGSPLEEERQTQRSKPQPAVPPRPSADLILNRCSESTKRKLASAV
# 14-3-3 Bad inh – disrupts binding of bovine 14-3-3 zeta to phospho-Bad peptide. TR-FRET 14-3-3zeta/Dy647-pBad peptide displacement, 1 h. inhibition, % at 21.7 µM. hit rate 0.71% among 220,000;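 active = inhibition above about 70%, limit read from the data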;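 note: 0% = full 14-3-3 plus peptide FRET controls and 100% = background without 14-3-3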
# Target sequence (P63103 whole entry, looked up): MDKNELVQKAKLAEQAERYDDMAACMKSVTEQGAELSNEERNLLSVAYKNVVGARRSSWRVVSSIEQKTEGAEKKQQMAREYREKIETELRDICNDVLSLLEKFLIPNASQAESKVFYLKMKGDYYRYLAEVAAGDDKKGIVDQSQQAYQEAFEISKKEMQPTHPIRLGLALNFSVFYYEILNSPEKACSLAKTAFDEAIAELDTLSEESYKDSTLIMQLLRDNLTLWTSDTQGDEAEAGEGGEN
# dFosB act-1 – enhances mouse delta FosB homodimer DNA binding; P13346; purified delta FosB, TAMRA-CDK5 oligo fluorescence polarization; percent of positive-control signal above neutral wells; activation, % at 25 µM; hit rate 0.99% among 340,000;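 active = mean activation above about 17%, with every replicate also reaching it, limit read from the data, passing the limit was not always enough; inconclusive = only one of the two conditions met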
# dFosB act-2 – delta FosB (mouse) homodimer activation; purified delta FosB, TAMRA-CDK5 oligo fluorescence polarization; normalised: neutral wells 0, positive control 100; AID 588690; shares compounds with dFosB act-1; 2,400 tested, under 10 active; activation, % at 24.9 µM;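 active = highest replicate activation at or above 34% and every replicate reaching that threshold; inconclusive = meets only one of the two criteria; inactive = meets neither criterion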;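 note: higher polarization means more probe DNA bound by delta FosB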
# An asterisk follows results filed as active; ? = inconclusive; · = not tested or not shown; ! = a repeat was not active.
SMILES,HMGR II inh,NCF1 inh,14-3-3 Bad inh,dFosB act-1,dFosB act-2
CCN(CC)CCN(C(=O)c1ccc2c(c1)OCCO2)c1nc2cc(C)cc(C)c2s1,·,·,·,30*,4
CC(=O)Nc1ccc2c(c1)C(=O)N(c1cccc(C)c1)C2=O,·,-13,-1,20*,4
Cc1c(C(=O)Nc2ccc(S(N)(=O)=O)cc2)oc2ccc(Cl)cc12,-4,9,4,27*,2
Cc1ccc(S(=O)(=O)Nc2ccc3c(c2)CC(=O)N([C@H](C)CO)C[C@@H](C)[C@H](CN(C)Cc2ccc(-c4ccccc4)cc2)O3)cc1,·,·,·,28*,2
COc1ccc(NC(=O)c2c[nH]c(=O)n(-c3ccc(C)c(C)c3)c2=O)c(OC)c1,·,·,·,35*,4
Cc1ccc(NC(=O)Cn2cc(C(F)(F)F)cc(Cl)c2=O)cc1Cl,-1,9,2,23*,6
CCOC(=O)C(C#N)=C1CCN(Cc2ccccc2)CC1,·,·,·,-6,·
Cn1c(CNc2ccc(O)cc2)nc2ccccc21,·,·,·,5,·
CC(=O)Nc1ccc(NC(=O)c2ccc(N(Cc3ccccc3C)S(C)(=O)=O)cc2)cc1,·,·,·,20*,5
Cc1cc(C)n(CC(O)COc2ccccc2)n1 (stereo not drawn),3,8,3,-3,·
Cn1cc(/C=C/c2cc[n+](C)cc2)c2cc(Cl)ccc21,·,·,·,5,·
Cc1ccc(SCc2nc3ccccc3n2CC(=O)Nc2c(C)cccc2C)cc1,4,0,5,32*,0
Cc1cc2c(cc1S(=O)(=O)N1CCN(c3ccc(Cl)cc3)CC1)OCCN2C,·,·,·,-7,·
O=c1c2ccccc2[nH]c(=S)n1Cc1ccc2c(c1)OCO2,-2,-4,-9,21*,4
CC(=O)Nc1ccc(Sc2ncccc2C(=O)Nc2cc(Cl)cc(Cl)c2)cn1,4,-13,6,82*,-1
O=C(COC(=O)c1n[nH]c(=O)c2ccccc12)NC1CCCCC1,·,·,·,50*,1
Cc1ccc2c(c1)[C@H]1[C@H](CO2)[C@H](c2ccccc2)[C@]2(C)C(=O)Nc3ccccc3C(=O)N12,·,·,·,-4,·
Cc1csc(NC(=O)CSc2nsc(SCC(=O)Nc3nc(C)cs3)c2C#N)n1,0,-17,-4,25*,3
CC(=O)c1ccc(Cc2ccc(C(C)=O)cc2)cc1,9,-1,-5,-3,·
O=C(C[C@@H]1C/C=C\C[C@@H](Cc2ccc(F)cc2)C(=O)OC[C@@H](Cc2ccccc2)NC1=O)N[C@H](CO)Cc1ccccc1,·,·,·,32*,5
CCOC(=O)C1CCN(CC(O)COCc2ccc(Cl)cc2)CC1 (stereo not drawn),·,·,·,3,·
CCOc1cc(/C=N/O)cc(Br)c1OCc1ccc(Cl)cc1,-1,4,3,32*,-1
O=C(O)c1cccc(-n2cccc2/C=C2/NC(=O)N(c3ccc(Cl)cc3)C2=O)c1,10*,-37,94*,-8,·
Cc1ccc(Cn2c(=N)c(C(=O)NCC3CCCO3)cc3c(=O)n4cccc(C)c4nc32)cc1 (stereo not drawn),·,·,·,1,·
CNc1nc(Nc2ccc(C)c(Cl)c2)c2cnn(C)c2n1,·,·,·,-6,·
SMILES,HMGR II inh,NCF1 inh,14-3-3 Bad inh,dFosB act-1,dFosB act-2
CC(C)CN(C(=O)COC(=O)/C=C/c1cccs1)c1c(N)n(Cc2ccccc2)c(=O)[nH]c1=O,·,·,·,34*,3
COc1ccc(CCNC(=O)C(=O)NCc2ccc(Cl)cc2)cc1OC,1,5,-3,43*,-5
COc1ccc(N(C(=O)c2snc(C(N)=O)c2N)C(C(=O)NC2CCCC2)c2cccs2)cc1OC (stereo not drawn),·,·,·,37*,2
O=C(Nc1nc(-c2nc3ccccc3s2)cs1)c1ccco1,-6,0,42,78*,3
O=C(Cc1cccc(NC(=O)C2CCN(C(=O)C3CCC3)CC2)c1)Nc1cccc(C(=O)N2CCOCC2)c1,·,·,·,4,·
CC(=O)Nc1ccc(NC(=O)Cc2sc(-c3cccnc3)nc2-c2ccc(C)cc2)cc1,-2,-10,2,30*,1
CN(C)c1ccc(C#Cc2ccc3cc(CCO)oc(=O)c3c2)cc1,·,·,·,-3,·
Cc1ccccc1NC(=O)C1CCCN(c2ncnc3onc(-c4ccc(F)cc4)c23)C1 (stereo not drawn),·,·,·,-13,·
O=C(CC1C(=O)NCCN1Cc1ccccc1F)NC1CCCCCC1 (stereo not drawn),·,·,·,0,·
CCOC(=O)c1c(C)[nH]c(C(C)=O)c1C,-1,-6,-7,4,·
COc1ccc(CC(=O)Nc2ccc(NC(=O)c3ccccc3F)cc2)cc1,3,-6,5,20*,-1
O=C(COC(=O)c1ccccc1NC(=O)c1ccccc1)c1cccc([N+](=O)[O-])c1,-6,-3,-7,-2,·
O=C(CNC(=O)Cn1cnc2sc3c(c2c1=O)CCCC3)NCc1ccccn1,-7,7,-6,1,·
COc1ccc2cc3[n+](cc2c1OC)CCc1cc2c(cc1-3)OCO2,-8,5,-7,36*!,2
COc1ccc(NC(=O)CSc2ncn(-c3ccccc3)n2)cc1Cl,1,-12,-5,-15,·
Cc1nc2ccccn2c1C(=O)CSc1ccc(Cl)cc1Cl,1,-3,-7,50*,1
Cc1ccc(S(=O)(=O)c2nnn3c2nc(N2CCOCC2)c2ccccc23)c(C)c1,·,·,·,7,·
CN=C1SC(CC(=O)Nc2ccccc2F)C(=O)N1/N=C/c1ccc(O)c(OC)c1 (stereo not drawn),0,-19,-19,-3,·
N#C/C(=C\c1cn(Cc2ccccc2F)c2ccccc12)C(=O)NCc1ccco1,0,-42,-22,24*,4
Cc1ccc(-n2[nH]c(C)c(/C=N/NC(=O)c3ccc(O)cc3O)c2=O)cc1,·,·,·,-5,·
Cc1csc(NC(=O)Cc2c(F)cccc2Cl)n1,·,·,·,-6,·
COc1ccc2nc(NC(=O)Cn3cnc4ccccc4c3=O)sc2c1,·,-35,43,31*,2
COc1ccc(OC)c(NC(=O)C(C)OC(=O)c2cc3ccccc3[nH]2)c1 (stereo not drawn),·,·,·,19*,3
CN(Cc1ccc(F)cc1)S(=O)(=O)c1nnc(NC(=O)c2ccccc2)s1,·,·,·,9,·
CCOC(=O)c1c(C)[nH]c(C)c1S(=O)(=O)N(C)CC(=O)NCc1cccc(C)c1,·,·,·,-8,·
SMILES,HMGR II inh,NCF1 inh,14-3-3 Bad inh,dFosB act-1,dFosB act-2
O=C(CCC(=O)NC1CCCCCC1)Nc1nnc(C(F)(F)F)s1,-6,-14,-6,-6,·
CCC(=O)NC1=C(NC(C)c2ccccc2)C(=O)c2ccccc2C1=O (stereo not drawn),-5,-1,16,7,·
Cc1sc2ncnc(N3CCC(C(=O)Nc4nc(-c5ccc(F)cc5)cs4)CC3)c2c1C,·,·,·,18*,-1
O=[N+]([O-])c1ccc(C2=NN(c3ccccc3)C(c3ccco3)C2)cc1 (stereo not drawn),·,28,4,-18,·
Clc1ccc(Sc2ccccn2)cc1,·,·,·,8,·
CC1C(C)N(C(=O)CCCl)c2ccccc2N1C(=O)CCCl (stereo not drawn),·,·,·,2,·
